The antibiotic and cytotoxicity screens of Wong et al. (2023)
In all, about 39,000 compounds went through this assay and about 3,300 (8.5%) were called active. This is one part of a sample in which actives are shown more often than they occur.

These compounds were tested on HepG2 (assay: cytotoxicity call (relative viability < 0.9)). Settings: 10 µM.

Structure (SMILES) | cytotoxicity call
COc1ccc(C(=O)Nc2ccc(CN3C(=O)[C@]4(O[C@H](CC(=O)N5Cc6ccccc6C[C@H]5CO)[C@@H]([Si](C)(C)c5ccc(OC)cc5)[C@@H]4C)c4ccccc43)cc2)cc1 | active
Nc1ccn([C@@H]2CS[C@H](CO)O2)c(=O)n1 | inactive
C[C@@H]1CN([C@@H](C)CO)C(=O)c2cc(NC(=O)c3ccccc3)ccc2O[C@@H](C)CCCCO[C@@H]1CN(C)S(=O)(=O)c1cccs1 | inactive
C[C@H]1CN([C@@H](C)CO)C(=O)Cc2cc(NS(=O)(=O)c3ccccc3)ccc2O[C@H]1CN(C)S(C)(=O)=O | inactive
CO[C@H]1CN(C)C(=O)c2cc(NS(=O)(=O)CC(F)(F)F)ccc2OC[C@H](C)N(Cc2ccccn2)C[C@@H]1C | inactive
COc1cccc(C(=O)Nc2ccc3c(c2)C(=O)N(C)[C@H]2CC[C@H](CC(=O)NCC(F)(F)F)O[C@@H]2CO3)c1 | inactive
C[C@@H]1CN([C@H](C)CO)C(=O)Cc2cc(NC(=O)C3CC3)ccc2O[C@H]1CN(C)C(=O)Nc1ccc2c(c1)OCO2 | inactive
C[C@H](CO)N1C[C@H](C)[C@H](CN(C)S(=O)(=O)c2cccs2)OCCCC[C@H](C)Oc2ccc(NC(=O)Cc3ccccc3)cc2C1=O | inactive
COc1ccc(NC(=O)N(C)C[C@@H]2Oc3ccc(NS(C)(=O)=O)cc3CC(=O)N([C@H](C)CO)C[C@@H]2C)cc1 | inactive
C[C@H]1CCCCO[C@@H](CN(C)CC2CCCCC2)[C@@H](C)CN([C@@H](C)CO)C(=O)c2cc(NC(=O)Nc3ccc(C(F)(F)F)cc3)ccc2O1 | active
C[C@@H]1CN([C@@H](C)CO)S(=O)(=O)c2ccc(C#CCN(C)C)cc2O[C@@H]1CN(C)Cc1ccc(F)cc1 | inactive
COc1cc2c(cc1OC)CN(C[C@H]1C[C@H](c3ccccc3)O[C@H](c3ccc(NC(=O)CCCCCCC(=O)NO)cc3)O1)CC2 | active
CSc1nc(C)nc2ccccc12 | inactive
COc1ccc(S(=O)(=O)N(C)C[C@H]2OCCCC[C@@H](C)Oc3ccc(NS(C)(=O)=O)cc3C(=O)N([C@H](C)CO)C[C@@H]2C)cc1 | inactive
COc1ccccc1CNC(=O)C[C@H]1C[C@@H]2c3cc(NC(=O)C4CCOCC4)ccc3O[C@@H]2[C@@H](CO)O1 | inactive
Nc1cc(=O)nc(C(F)(F)F)[nH]1 | inactive
COC(=O)[C@H](Cc1ccc(-n2cc(-c3ccc(C(=O)NO)s3)nn2)cc1)N1CC2=C[C@H]([C@@H](O)Cc3ccccc3)n3c(=O)n(C)c(=O)n3[C@@H]2[C@@H](C2CC2)O1 | inactive
CCOC(=O)OC[C@@H]1[C@@H]2NC(=O)N(C)[C@@]1(COC(=O)NCCCCCC(=O)NO)Oc1ccccc12 | inactive
C[C@@H]1CCCCO[C@H](CN(C)C(=O)Nc2ccc(C(F)(F)F)cc2)[C@@H](C)CN([C@H](C)CO)C(=O)c2cc(NS(=O)(=O)c3ccccc3)ccc2O1 | inactive
C[C@@H]1CN([C@@H](C)CO)C(=O)c2cc(NS(=O)(=O)c3ccc(F)cc3)ccc2O[C@@H](C)CCCCO[C@H]1CN(C)C(=O)Nc1ccccc1 | inactive
C[C@@H]1CN([C@H](C)CO)C(=O)Cc2cc(NC(=O)Nc3cccc4ccccc34)ccc2O[C@@H]1CN(C)Cc1ccc2c(c1)OCO2 | active
C[C@H]1CN([C@@H](C)CO)C(=O)Cc2cc(NS(=O)(=O)c3ccc(Cl)cc3)ccc2O[C@H]1CN(C)C(=O)Nc1cccc2ccccc12 | inactive

Structure (SMILES) | cytotoxicity call
C[C@@H]1CN([C@@H](C)CO)C(=O)c2cccc(NS(C)(=O)=O)c2O[C@@H]1CN(C)S(=O)(=O)c1ccc(Cl)cc1 | inactive
C[C@@H]1CN([C@@H](C)CO)C(=O)c2cc(NC(=O)CCC(F)(F)F)ccc2O[C@@H](C)CCCCO[C@H]1CN(C)S(=O)(=O)c1ccc(F)cc1 | inactive
C[C@@H]1O[C@@H](O[C@@H]2C=C(CO)[C@H]3[C@H](O[C@@H]4O[C@H](CO)[C@@H](O)[C@H](O)[C@H]4O)OC=C[C@H]32)[C@H](O)[C@H](O)[C@H]1OC(=O)/C=C/c1ccccc1 | inactive
CCN(CC)CCc1nc(-c2ccccc2)no1.O=C(O)CC(O)(CC(=O)O)C(=O)O | active
C[C@H](CO)N1C[C@H](C)[C@H](CN(C)S(=O)(=O)c2ccc(F)cc2)Oc2ccc(NS(=O)(=O)c3ccccc3)cc2C1=O | inactive
C[C@H]1CCCCO[C@H](CN(C)S(=O)(=O)c2ccc(Cl)cc2)[C@@H](C)CN([C@@H](C)CO)C(=O)c2cc(NC(=O)Nc3ccc4c(c3)OCO4)ccc2O1 | active
C[C@H](CO)N1C[C@H](C)[C@@H](CN(C)C(=O)NC2CCCCC2)Oc2c(NS(=O)(=O)c3cn(C)cn3)cccc2C1=O | inactive
Cc1cccc(C)c1OC[C@@H](C)N | inactive
C=CCOC(=O)[C@H]1[C@@H]2C(=O)O[C@@H](c3ccccc3)[C@@H](c3ccccc3)N2[C@@H](c2ccc(OCCOC(=O)[C@@H]3C[C@@H]4C(=O)NCC(=O)N4[C@@H]3c3cccc(OCCO)c3)cc2)[C@]12C(=O)Nc1ccccc12 | inactive
C[C@H](CO)N1C[C@H](C)[C@H](CN(C)Cc2ccc(Cl)c(Cl)c2)Oc2c(NC(=O)Nc3ccc(C(F)(F)F)cc3)cccc2C1=O | inactive
CNCC(=O)O | inactive
C[C@H](CO)N1C[C@H](C)[C@@H](CN(C)Cc2ccc(-c3ccccc3)cc2)Oc2ccc(NS(=O)(=O)c3ccc(Cl)cc3)cc2C1=O | active
COc1ccc(NC(=O)O[C@H]2[C@@H]3OC(=O)[C@@H](Cc4ccc5ccccc5c4)C/C=C/C[C@H](Cc4ccc5ccccc5c4)C(=O)O[C@H]3[C@@H](OC)O[C@@H]2CO)cc1 | active
C[C@H](CO)N1C[C@H](C)[C@H](CN(C)Cc2ccc(Oc3ccccc3)cc2)Oc2ccc(NS(=O)(=O)c3ccc(Cl)cc3)cc2CC1=O | active
COc1ccc(C#Cc2ccc3c(c2)[C@]2(C(=O)N3)[C@H](c3ccc(O)cc3)N3[C@H](c4ccccc4)[C@H](c4ccccc4)OC(=O)[C@H]3[C@@H]2C(=O)N2CCN(c3ncccn3)CC2)cc1 | inactive
CO[C@H]1CN(C)C(=O)c2ccc(NC(=O)Nc3ccccc3F)cc2OC[C@H](C)N(Cc2ccccc2C(=O)O)C[C@@H]1C | inactive
CCNC(=O)[C@@H]1CCCN1C(=O)[C@H](CCCNC(=N)N)NC(=O)[C@H](CC(C)C)NC(=O)[C@@H](COC(C)(C)C)NC(=O)[C@H](Cc1ccc(O)cc1)NC(=O)[C@H](CO)NC(=O)[C@H](Cc1c[nH]c2ccccc12)NC(=O)[C@H](Cc1cnc[nH]1)NC(=O)[C@H]1CCC(=O)N1 | inactive
C[C@H](CO)N1C[C@H](C)[C@@H](CN(C)C(=O)Nc2ccc(C(F)(F)F)cc2)Oc2ncc(/C=C/c3ccccc3)cc2C1=O | inactive
CCOC(=O)c1c(CN2CCN(c3ccccc3)CC2)n(-c2ccccc2)c2cc(Br)c(OC)cc12 | inactive
C[C@H](CO)N1C[C@H](C)[C@H](CN(C)Cc2ccc(Oc3ccccc3)cc2)OCc2ccccc2-c2ccccc2C1=O | inactive
COC(=O)C1=C(C)NC(C)=C(C(=O)OCCCN2CCC(c3ccccc3)(c3ccccc3)CC2)[C@H]1c1cccc([N+](=O)[O-])c1 | active
CCS(=O)(=O)N1CC[C@]2(CC1)CN(Cc1ccc3c(c1)OCO3)[C@@H](CO)c1[nH]c3cc(ccc3c12)OC | inactive
